SARS PLP yeast: blocks SARS-CoV papain-like protease in a yeast assay; AID 485353; hit rate 0.19% among 330,000; Potency, µM (series often up to 32.9 µM), for the others: top-dose activity, positive = growth rescue, most hits filed as activators; S. cerevisiae expressing SARS-CoV PLpro, growth rescue; note: potency is the fitted concentration of half-maximal effect; 0% is about no effect; nearly all actives have a fitted effect of over 55% in size
Cycloheximide cs: affects cycloheximide protein synthesis inhibition readout, counter-screen; cell reporter, cycloheximide protein synthesis inhibition counterscreen; max response, %; hit rate 12% among 300,000; AID 2314; in the data active = max response mostly above about 13%, no sharp cut-off; inactive = mostly below about 14%; note: read at 38.3 µM for the half of the compounds with a filed dose; 0% is about no effect
Pf growth 96h: inhibits malaria parasite growth, 96 h | P. falciparum luciferase reporter growth, 96 h | hit rate 6.9% among 320,000 | Potency, µM (titrated, usually from 28.7 µM), for inactives: top-dose activity change, negative = inhibition, most hits filed as inhibitors; active = well fitted inhibition curve with a large enough effect; inconclusive = small, poorly fitted or top-dose-only effect, or another doubt; inactive = no such curve, though single readings can be large or run the other way; note: potency is the fitted concentration of half-maximal effect; % is set by controls: 0 for no effect and ±100 for the full control effect
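P. falciparum expressing integrated firefly luciferase, in erythrocytes at 2% hematocrit, 0.05% parasitemia, incubated with compounds 96 h at 37 C, 5% CO2. Growth inhibition read as loss of luminescence; two-generation exposure targets delayed-death apicoplast inhibitors.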
Shiga inhibitor: Shiga toxin inhibition; Vero cells, Shiga toxin protein synthesis inhibition reporter; inhibition, % at 38.7 µM; AID 2315; hit rate 9.2% among 290,000; in the data active = inhibition mostly above about 28%, no sharp cut-off; inactive = mostly below about 43%; note: 0% is about no effect
Pf growth 48h: P. falciparum growth inhibition at 48 hours (one generation); Potency, µM (doses to about 28.7 µM), inactives show top-dose activity change, negative = inhibition, actives largely listed as inhibitors; P. falciparum luciferase growth in erythrocytes, 48 h; AID 504832; hit rate 5.9% among 310,000; active = well fitted inhibition curve with a large enough effect; inconclusive = small, poorly fitted or top-dose-only effect, or another doubt; inactive = no such curve, though single readings can be large or run the other way; note: potency is the fitted concentration of half-maximal effect; % is set by controls: 0 for no effect and ±100 for the full control effect
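Firefly luciferase activity from engineered P. falciparum reports growth; inhibitors lower the luminescent signal. Cultures contained 2% hematocrit erythrocytes at 0.1% final parasitemia.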
NS1 function inh: influenza NS1 inhibition; hit rate 0.4% among 270,000; Potency, µM (highest dose often 46.1 µM), for the others: at the top dose activity, positive = more growth; AID 2326; note: potency is the fitted concentration of half-maximal effect; actives are rising curves; nearly all actives have a fitted effect of over 50% in size
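Recovery from NS1-induced slow growth read by OD600 in budding yeast switched to galactose assay medium (pH 6.0, -URA) at 1:100 dilution. Compound 23 nl per well; the matching strain lacking NS1 serves as control.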
* hit, by the source's call; ? = inconclusive; nt = not tested or not shown; [ ] = another dose, or the depositor's remark. Hits are enriched below; roughly 21% of the tested compounds scored in any of these assays. Unless noted, calls come from the whole dose curve.

SMILES	SARS PLP yeast	Cycloheximide cs	Pf growth 96h	Shiga inhibitor	Pf growth 48h	NS1 function inh
CC1=NN(c2ccccc2)C(=O)C1C=Nc1ccccc1O (configuration not stated)	-3.0%	14.3	?	27.4*	5.22µM*	-33.7%
COc1ccc2nc(NC(=O)CN3CCOCC3)sc2c1	-8.6%	58.4*	nt	24.1	62.3%	-4.0%
CC(=O)N1CCCN(Cc2nc(C3(c4ccc(C)cc4)CCCC3)no2)CC1	0.1%	-1.4	-13.9%	-3.8	-6.7%	-3.1%
CCN1CCN(c2nc3c(c(=O)[nH]c(=O)n3C)n2CCCSc2ncccn2)CC1	2.7%	-4.7	?	-6.1	-11.5%	-5.3%
CCOc1ccc(/C=C/C2=NNC(=O)CC2)cc1	-1.2%	23.4*	71.2%	53.0*	51.4%	-2.4%
COCCCN(C(=O)c1cc(-c2ccco2)nc2ccccc12)c1c(N)n(Cc2ccccc2)c(=O)[nH]c1=O	0.9%	nt	?	nt	?	nt
Nc1nonc1/C(=N/O)N1CCN(CCO)CC1	-0.5%	-2.9	2.6%	-5.8	14.7%	-3.8%
CN(CC(=O)NCCc1ccc(S(N)(=O)=O)cc1)S(=O)(=O)/C=C/c1ccccc1	-1.9%	-1.7	16.2%	3.5	-1.1%	8.5%
CN(C)CCNC(=O)c1onc(CSc2ccc(F)c(F)c2)c1C(=O)NCCN(C)C	-3.3%	-4.9	6.57µM*	-1.1	8.28µM*	-7.5%
O=S(=O)(O)c1cc(N=Nc2cccc3ccccc23)c(O)c2ncccc12	nt	nt	nt	nt	nt	-2.8%
CCOc1ccc(/C=N/n2c(C)nc3ccccc3c2=O)cc1	-1.0%	-1.5	-18.2%	-5.0	55.2%	-2.6%
COc1ccc(-c2csc3ncnc(N4CCN(c5ccccc5)CC4)c23)cc1	-11.8%	-1.2	?	-4.5	?	1.8%
C/C(=N\Nc1nc2ccccc2[nH]1)c1ccc(Cl)s1	-1.2%	23.0*	?	53.8*	0.928µM*	20.8%
COc1cccc(CN2CCN(Cc3cc4ccccc4o3)CC2CCO)c1 (configuration not stated)	-1.2%	7.3	-23.8%	nt	-13.9%	19.7%
CC(=O)c1cnc2cc(-c3ccc(C)cc3)nn2c1C	-2.3%	25.8*	-2.1%	13.4*	461.1%	-7.2%
O=c1cc(-c2ccccc2)oc2ccc(O)cc12	-1.8%	31.9*	88.9%	64.1*	82.8%	-36.7%
COc1cccc(C(C(=O)NC2CCCC2)N(C(=O)c2ccco2)c2ccccc2)c1OC (configuration not stated)	1.5%	-2.8	-19.0%	0.8	9.28µM*	9.5%
O=C(NN=C1CCCC1)C1COc2ccccc2O1 (configuration not stated)	-0.7%	11.9	?	-2.2	-18.8%	nt
O=C(Nc1ccc(Br)cc1)C1CCCN(C2=NS(=O)(=O)c3ccccc32)C1 (configuration not stated)	8.7%	nt	?	nt	?	nt
COc1ccc(NC(=O)CNC(=O)c2nn(-c3ccc(OC)cc3OC)c(=O)c3ccccc23)c(OC)c1	-0.4%	2.7	3.29µM*	-4.4	?	1.1%
Cc1cc(NCCCN)nc(-c2ccccc2O)n1	-0.1%	25.4*	nt	42.9	-7.7%	-5.6%
CC(C)CC(=O)NC(=S)Nc1ccccc1F	nt	15.1	12.8%	26.8	21.6%	2.3%
OCCCNCc1cccc2ccccc12	1.8%	4.6	5.7%	42.0	11.3%	5.7%
O=C1O/C(=C\C(=O)N2CCOCC2)c2ccccc21	-6.4%	-3.1	22.8%	-30.7	32.0%	0.5%
COc1ccc(C2=Nn3c(nnc3-c3cccc(OC)c3OC)SC2)cc1OC	nt	5.4	nt	-16.7	nt	nt
SMILES	SARS PLP yeast	Cycloheximide cs	Pf growth 96h	Shiga inhibitor	Pf growth 48h	NS1 function inh
CCc1ccccc1N(CC(=O)N1CCCCCC1)S(C)(=O)=O	1.9%	-0.7	-42.7%	-12.1	-11.2%	24.7%
Cc1nc(C)c(/C(O)=C/c2nc3ccccc3oc2=O)s1	-46.2%	21.8*	-95.3%	-2.6	?	-29.4%
O=C(Nc1ccc(Cl)cc1)N1CCSCC1	-0.5%	7.5	nt	20.9	nt	-2.1%
Cc1nc2c3cnn(-c4ccc(C)c(C)c4)c3ncn2n1	3.7%	29.0*	274.3%	70.1*	72.2%	-1.8%
C/C(=N\Nc1nc2ccccc2[nH]1)c1ccc(N2CCOCC2)cc1	0.1%	40.0*	1.65µM*	60.6*	4.15µM*	nt
COc1cccc2cc(-c3nnc(-c4ccccc4)o3)c(=O)oc12	-0.3%	38.7*	8.28µM*	86.7*	23.4%	1.5%
COc1ccc(CCNC(=O)c2ccc(CNS(=O)(=O)c3ccc(C(C)(C)C)cc3)cc2)cc1OC	-19.1%	1.1	13.1µM*	-4.2	?	0.0%
COc1cc(C(=O)Nc2ccc3c(c2)OCO3)c([N+](=O)[O-])cc1OC	3.2%	-0.8	5.3%	16.4	2.6%	5.7%
CC[C@@H]1[C@@H]2Cc3ccc(O)cc3[C@@]1(CC)CCN2C	nt	nt	nt	nt	nt	-5.3%
O=c1[nH]c2[nH]c(=S)[nH]c(=S)c2[nH]1	nt	nt	nt	nt	nt	5.6%
C/C(CC(=O)Nc1ccc(Cl)c(C(F)(F)F)c1)=N\NC(=O)c1ccccc1O	-21.8%	21.7*	?	41.3	?	-22.0%
O=C1CCCCC1C(O)c1ccc(Cl)cc1 (configuration not stated)	6.0%	-2.8	0.0%	-5.1	16.0%	5.0%
COC(=O)C1Cc2c([nH]c3ccccc23)CN1C(C)=O (configuration not stated)	-0.7%	-3.1	-17.1%	-2.6	-6.2%	-4.6%
COc1ccc(CNC(=O)c2ccc(CS(=O)(=O)Cc3ccccc3F)o2)cc1	1.6%	-0.7	?	10.7	17.4%	nt
O=C(Nc1ccc2c(c1)OCCO2)c1ccc(Br)c(S(=O)(=O)N2CCOCC2)c1	1.1%	32.4*	-19.6%	51.6*	2.33µM*	6.8%

Assay outcomes (PubChem BioAssay)
